Of roughly 8,800 targets only a part is listed; those with a hit were picked by preference. About 0.5% of all pairs of compound and target were hits.
compound: Cn1cc(CNCC2CCN(c3ncc(C(=O)NO)cn3)CC2)c2ccccc21 [quisinostat]; assay: log2 fold change, soluble protein after heating vs DMSO (PISA); higher = thermal stabilisation; K562 lysate, 10 uM; active = over 0.2 and 3.5 SD of the protein, either way, in both replicates (recomputed)
In short: (§1)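 K562 pellets were dounce-homogenised in PBS pH 7.4 containing 1 mM MgCl2, and the crude extract, at 1 mg/mL protein, was exposed to 10 μM compound for 30 min. Aliquots were heated for 3 min across 48°C-58°C, pooled, brought to 0.5% NP-40 at 4°C and spun at 21,000xg for 90 min, with the supernatant taken as soluble protein. TMTpro 16plex LC-MS/MS with equalised channel sums quantified that protein. Values are log-two fold changes in thermal stability relative to solvent controls, taken from duplicates.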

UniProt Q06187, sequence (Q06187 whole entry, looked up): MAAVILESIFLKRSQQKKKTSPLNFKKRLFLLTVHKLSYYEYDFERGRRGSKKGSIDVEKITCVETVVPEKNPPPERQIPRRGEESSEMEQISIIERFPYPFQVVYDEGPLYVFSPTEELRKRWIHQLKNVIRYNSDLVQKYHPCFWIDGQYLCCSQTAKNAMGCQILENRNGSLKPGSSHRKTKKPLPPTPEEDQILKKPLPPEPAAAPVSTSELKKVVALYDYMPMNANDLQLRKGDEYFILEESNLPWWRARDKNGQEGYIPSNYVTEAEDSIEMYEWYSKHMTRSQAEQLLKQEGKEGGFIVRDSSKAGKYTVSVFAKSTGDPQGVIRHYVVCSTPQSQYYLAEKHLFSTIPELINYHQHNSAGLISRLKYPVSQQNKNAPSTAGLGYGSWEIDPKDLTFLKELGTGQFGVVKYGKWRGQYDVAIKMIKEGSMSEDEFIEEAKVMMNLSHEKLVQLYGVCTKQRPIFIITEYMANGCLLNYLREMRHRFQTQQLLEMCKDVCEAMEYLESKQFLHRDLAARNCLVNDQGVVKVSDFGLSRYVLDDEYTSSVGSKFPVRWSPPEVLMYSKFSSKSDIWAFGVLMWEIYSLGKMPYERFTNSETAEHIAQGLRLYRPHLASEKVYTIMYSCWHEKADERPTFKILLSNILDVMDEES
UniProt Q5U623, sequence (Q5U623 whole entry, looked up): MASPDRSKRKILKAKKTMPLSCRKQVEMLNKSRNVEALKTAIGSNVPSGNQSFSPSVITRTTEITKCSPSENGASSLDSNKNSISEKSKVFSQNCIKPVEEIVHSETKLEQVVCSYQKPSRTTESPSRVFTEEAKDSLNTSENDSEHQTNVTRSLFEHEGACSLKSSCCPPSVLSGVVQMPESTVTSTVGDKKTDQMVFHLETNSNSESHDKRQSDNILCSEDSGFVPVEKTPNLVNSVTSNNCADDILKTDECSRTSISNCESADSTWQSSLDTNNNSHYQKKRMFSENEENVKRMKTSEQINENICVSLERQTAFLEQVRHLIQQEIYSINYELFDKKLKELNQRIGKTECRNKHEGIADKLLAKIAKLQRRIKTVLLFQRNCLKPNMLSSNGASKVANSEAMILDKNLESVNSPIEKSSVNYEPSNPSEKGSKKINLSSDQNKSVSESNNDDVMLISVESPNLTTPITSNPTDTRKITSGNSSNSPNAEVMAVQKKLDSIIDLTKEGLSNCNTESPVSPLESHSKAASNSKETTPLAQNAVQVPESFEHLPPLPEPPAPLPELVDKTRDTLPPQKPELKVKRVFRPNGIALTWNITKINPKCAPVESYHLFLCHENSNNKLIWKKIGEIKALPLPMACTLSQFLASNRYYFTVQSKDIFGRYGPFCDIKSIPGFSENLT
UniProt Q16581, sequence (Q16581 whole entry, looked up): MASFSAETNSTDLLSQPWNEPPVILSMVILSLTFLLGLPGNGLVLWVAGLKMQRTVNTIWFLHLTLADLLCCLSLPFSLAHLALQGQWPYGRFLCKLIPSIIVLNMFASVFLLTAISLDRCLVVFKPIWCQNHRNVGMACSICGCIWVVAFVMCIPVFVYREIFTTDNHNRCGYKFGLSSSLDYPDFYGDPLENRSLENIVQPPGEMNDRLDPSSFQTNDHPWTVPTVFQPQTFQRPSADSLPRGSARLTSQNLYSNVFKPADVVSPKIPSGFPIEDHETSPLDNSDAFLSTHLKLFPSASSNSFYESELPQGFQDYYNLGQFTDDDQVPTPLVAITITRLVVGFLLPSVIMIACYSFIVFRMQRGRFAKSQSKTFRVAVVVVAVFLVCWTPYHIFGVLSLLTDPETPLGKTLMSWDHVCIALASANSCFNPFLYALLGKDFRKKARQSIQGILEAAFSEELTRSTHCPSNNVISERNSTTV
UniProt P15056, sequence (P15056 whole entry, looked up): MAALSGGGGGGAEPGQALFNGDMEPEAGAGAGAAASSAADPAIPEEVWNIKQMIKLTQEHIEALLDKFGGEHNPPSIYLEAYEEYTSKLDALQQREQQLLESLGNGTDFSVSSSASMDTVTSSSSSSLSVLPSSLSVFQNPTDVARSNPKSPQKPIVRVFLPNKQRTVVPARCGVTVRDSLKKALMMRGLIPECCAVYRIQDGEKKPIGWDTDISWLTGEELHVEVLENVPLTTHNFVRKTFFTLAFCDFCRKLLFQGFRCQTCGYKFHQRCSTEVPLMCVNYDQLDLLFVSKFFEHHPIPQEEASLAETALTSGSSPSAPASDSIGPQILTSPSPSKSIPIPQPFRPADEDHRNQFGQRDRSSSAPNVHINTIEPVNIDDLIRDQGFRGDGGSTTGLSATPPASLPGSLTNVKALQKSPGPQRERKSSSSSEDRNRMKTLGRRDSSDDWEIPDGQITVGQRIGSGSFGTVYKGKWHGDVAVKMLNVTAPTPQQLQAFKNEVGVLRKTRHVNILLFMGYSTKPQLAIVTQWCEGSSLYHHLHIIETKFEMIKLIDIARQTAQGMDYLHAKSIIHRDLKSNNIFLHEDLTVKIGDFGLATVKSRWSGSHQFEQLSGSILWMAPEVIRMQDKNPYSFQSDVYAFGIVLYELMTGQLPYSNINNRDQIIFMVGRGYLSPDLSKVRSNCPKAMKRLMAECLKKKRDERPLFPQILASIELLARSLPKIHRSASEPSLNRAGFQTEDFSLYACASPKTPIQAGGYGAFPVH
UniProt Q9UNH5, sequence (Q9UNH5 whole entry, looked up): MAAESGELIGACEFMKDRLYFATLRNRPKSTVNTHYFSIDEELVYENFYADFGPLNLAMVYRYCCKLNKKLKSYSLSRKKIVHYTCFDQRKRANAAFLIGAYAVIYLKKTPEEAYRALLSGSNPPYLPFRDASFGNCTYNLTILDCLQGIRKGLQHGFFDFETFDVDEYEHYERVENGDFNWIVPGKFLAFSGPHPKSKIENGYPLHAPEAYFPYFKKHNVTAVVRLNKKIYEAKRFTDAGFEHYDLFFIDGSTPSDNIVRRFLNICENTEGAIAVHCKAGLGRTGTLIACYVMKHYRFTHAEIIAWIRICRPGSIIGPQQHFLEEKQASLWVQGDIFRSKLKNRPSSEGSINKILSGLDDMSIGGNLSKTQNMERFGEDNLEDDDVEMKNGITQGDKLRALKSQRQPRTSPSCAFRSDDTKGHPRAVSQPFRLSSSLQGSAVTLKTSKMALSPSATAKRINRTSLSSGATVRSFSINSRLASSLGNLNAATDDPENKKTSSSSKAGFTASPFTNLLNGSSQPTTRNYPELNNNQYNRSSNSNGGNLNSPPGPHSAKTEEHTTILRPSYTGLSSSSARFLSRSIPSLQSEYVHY
UniProt Q7Z7K6, sequence (Q7Z7K6 whole entry, looked up): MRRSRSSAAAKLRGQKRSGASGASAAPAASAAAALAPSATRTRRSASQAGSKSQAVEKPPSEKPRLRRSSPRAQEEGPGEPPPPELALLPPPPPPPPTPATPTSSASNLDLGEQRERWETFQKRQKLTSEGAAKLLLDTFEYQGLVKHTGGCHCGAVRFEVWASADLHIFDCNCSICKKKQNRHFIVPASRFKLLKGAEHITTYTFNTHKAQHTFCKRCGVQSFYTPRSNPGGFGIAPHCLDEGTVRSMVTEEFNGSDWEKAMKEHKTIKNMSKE
UniProt Q13825, sequence (Q13825 whole entry, looked up): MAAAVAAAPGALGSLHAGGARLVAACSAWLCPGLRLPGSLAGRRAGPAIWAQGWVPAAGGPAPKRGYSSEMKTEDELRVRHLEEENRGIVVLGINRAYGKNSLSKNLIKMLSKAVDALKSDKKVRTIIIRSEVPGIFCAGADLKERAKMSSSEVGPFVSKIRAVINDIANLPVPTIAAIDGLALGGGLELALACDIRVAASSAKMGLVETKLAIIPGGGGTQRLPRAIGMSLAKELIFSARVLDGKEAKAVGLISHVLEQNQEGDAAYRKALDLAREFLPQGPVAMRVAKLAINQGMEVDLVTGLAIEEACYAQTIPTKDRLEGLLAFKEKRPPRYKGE
UniProt P46527, sequence (P46527 whole entry, looked up): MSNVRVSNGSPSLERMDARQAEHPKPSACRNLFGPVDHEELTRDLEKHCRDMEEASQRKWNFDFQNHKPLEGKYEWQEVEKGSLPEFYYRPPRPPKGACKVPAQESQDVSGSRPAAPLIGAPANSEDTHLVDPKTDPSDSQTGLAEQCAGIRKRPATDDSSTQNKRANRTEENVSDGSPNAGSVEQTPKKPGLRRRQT
UniProt Q9BSU1, sequence (Q9BSU1 whole entry, looked up): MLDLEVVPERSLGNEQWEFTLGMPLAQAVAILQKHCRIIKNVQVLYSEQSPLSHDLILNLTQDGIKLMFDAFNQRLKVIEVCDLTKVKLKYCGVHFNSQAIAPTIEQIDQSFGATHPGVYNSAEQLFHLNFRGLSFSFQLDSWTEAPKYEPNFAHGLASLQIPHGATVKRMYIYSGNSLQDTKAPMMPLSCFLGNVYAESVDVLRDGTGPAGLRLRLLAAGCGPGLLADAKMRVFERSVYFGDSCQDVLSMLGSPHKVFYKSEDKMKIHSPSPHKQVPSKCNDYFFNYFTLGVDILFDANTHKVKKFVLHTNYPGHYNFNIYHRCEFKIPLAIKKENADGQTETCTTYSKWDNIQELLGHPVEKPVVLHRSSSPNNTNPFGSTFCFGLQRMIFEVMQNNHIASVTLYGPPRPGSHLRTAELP
UniProt P0DMB2, sequence (P0DMB2 whole entry, looked up): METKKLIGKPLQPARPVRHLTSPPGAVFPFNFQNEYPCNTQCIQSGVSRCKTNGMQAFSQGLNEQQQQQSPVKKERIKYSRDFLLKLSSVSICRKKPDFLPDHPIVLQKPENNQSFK
UniProt P13994, sequence (P13994 whole entry, looked up): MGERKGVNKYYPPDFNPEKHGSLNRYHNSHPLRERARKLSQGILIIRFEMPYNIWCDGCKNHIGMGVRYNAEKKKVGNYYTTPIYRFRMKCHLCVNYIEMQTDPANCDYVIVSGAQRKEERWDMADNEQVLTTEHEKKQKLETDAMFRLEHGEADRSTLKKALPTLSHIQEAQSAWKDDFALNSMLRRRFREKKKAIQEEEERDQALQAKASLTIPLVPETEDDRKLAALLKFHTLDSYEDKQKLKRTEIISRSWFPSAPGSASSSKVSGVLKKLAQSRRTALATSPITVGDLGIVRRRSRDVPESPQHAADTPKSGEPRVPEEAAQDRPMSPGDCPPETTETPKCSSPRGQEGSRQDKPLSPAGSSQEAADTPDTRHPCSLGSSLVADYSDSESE

For CACUL1 (UniProt Q86Y37), which log2 fold change is on record?
The log2 fold change was 0.025 (inactive).

With CAPNS1 (UniProt K7ES78) as the target, how does the log2 fold change read?
The log2 fold change was 0.247 (inactive).

With B3GALT6 (UniProt Q96L58) as the target, how does the log2 fold change read?
Its log2 fold change is -0.086 (inactive).

For C8orf37 (UniProt Q96NL8), which log2 fold change is on record?
Its log2 fold change is 0.004 (inactive).

How did the log2 fold change turn out when ATXN2 (UniProt F8WB05) was run?
The log2 fold change was -0.208 (inactive).

How did the log2 fold change turn out when BCORL1 isoform 3 (UniProt Q5H9F3) was run?
Its log2 fold change is 0.035 (inactive).

For CDKN1B (UniProt P46527), which log2 fold change is on record?
The log2 fold change was 0.393 (active).

How did the log2 fold change turn out when ATG4D (UniProt Q86TL0) was run?
The log2 fold change was -0.085 (inactive).

Which log2 fold change does the source give for AUH (UniProt Q13825) here?
The log2 fold change was -0.002 (inactive).

With CDK2 (UniProt P24941) as the target, how does the log2 fold change read?
The log2 fold change was -0.077 (inactive).

Which log2 fold change does the source give for CCDC85B (UniProt Q15834) here?
The log2 fold change was 0.086 (inactive).

Which log2 fold change does the source give for ATF7IP2 (UniProt Q5U623) here?
The log2 fold change was -0.336 (active).

With C3AR1 (UniProt Q16581) as the target, how does the log2 fold change read?
Its log2 fold change is 0.065 (inactive).

Which log2 fold change does the source give for ATPSCKMT (UniProt Q6P4H8) here?
Its log2 fold change is 0.018 (inactive).

For CDC14A isoform 2 (UniProt Q9UNH5), which log2 fold change is on record?
Its log2 fold change is -0.174 (inactive).

For CCP110 (UniProt O43303), which log2 fold change is on record?
The log2 fold change was -0.062 (inactive).

How did the log2 fold change turn out when C16orf70 (UniProt Q9BSU1) was run?
The log2 fold change was 0.036 (inactive).

For C8orf88 (UniProt P0DMB2), which log2 fold change is on record?
Its log2 fold change is -0.042 (inactive).

CDKL5 (UniProt O76039) was tested. Which log2 fold change did it give?
Its log2 fold change is -0.283 (inactive).

With CENPV (UniProt Q7Z7K6) as the target, how does the log2 fold change read?
Its log2 fold change is 0.038 (inactive).

With CDAN1 (UniProt H3BPZ6) as the target, how does the log2 fold change read?
The log2 fold change was 0.093 (inactive).

With BICRA (UniProt Q9NZM4) as the target, how does the log2 fold change read?
Its log2 fold change is 0.037 (inactive).

With BRAF (UniProt P15056) as the target, how does the log2 fold change read?
Its log2 fold change is -0.173 (inactive).

CCDC130 (UniProt P13994) was tested. Which log2 fold change did it give?
The log2 fold change was -0.583 (inactive).

CEP295 isoform 3 (UniProt Q9C0D2) was tested. Which log2 fold change did it give?
The log2 fold change was 0.017 (inactive).

With ATE1 (UniProt O95260) as the target, how does the log2 fold change read?
Its log2 fold change is 0.019 (inactive).

BTK isoform 2 (UniProt Q06187) was tested. Which log2 fold change did it give?
Its log2 fold change is -0.05 (inactive).

compound: Cn1cncc1[C@@](N)(c1ccc(Cl)cc1)c1ccc2c(c1)c(-c1cccc(Cl)c1)cc(=O)n2C [tipifarnib]; assay: as above
In short: as §1

CAPNS1 (UniProt U3KPR7) was tested. Which log2 fold change did it give?
Its log2 fold change is 0.161 (inactive).

With BTRC (UniProt Q9Y297) as the target, how does the log2 fold change read?
The log2 fold change was 0.02 (inactive).

How did the log2 fold change turn out when CDK2 (UniProt P24941) was run?
The log2 fold change was 0.011 (inactive).

How did the log2 fold change turn out when ATF7IP2 (UniProt Q5U623) was run?
The log2 fold change was -0.064 (inactive).

Which log2 fold change does the source give for C3AR1 (UniProt Q16581) here?
The log2 fold change was -0.036 (inactive).

Which log2 fold change does the source give for CARHSP1 (UniProt H3BNU9) here?
Its log2 fold change is 0.108 (inactive).

For CDC14A isoform 2 (UniProt Q9UNH5), which log2 fold change is on record?
The log2 fold change was -0.019 (inactive).

Which log2 fold change does the source give for BMT2 (UniProt Q1RMZ1) here?
Its log2 fold change is 0 (inactive).

CENPV (UniProt Q7Z7K6) was tested. Which log2 fold change did it give?
Its log2 fold change is 0.08 (inactive).

With CANX (UniProt D6RHJ3) as the target, how does the log2 fold change read?
Its log2 fold change is 0.126 (inactive).

BRAF (UniProt P15056) was tested. Which log2 fold change did it give?
The log2 fold change was -0.006 (inactive).

How did the log2 fold change turn out when CDCA8 (UniProt Q53HL2) was run?
Its log2 fold change is 0.046 (inactive).

With C18orf25 isoform 2 (UniProt Q96B23) as the target, how does the log2 fold change read?
Its log2 fold change is 0.076 (inactive).

Which log2 fold change does the source give for CEP295 isoform 3 (UniProt Q9C0D2) here?
The log2 fold change was 0.062 (inactive).

Which log2 fold change does the source give for BTK isoform 2 (UniProt Q06187) here?
Its log2 fold change is -0.021 (inactive).

Reference: the supplement of paper PMC10849652
